Source: PubChem BioAssay (The Scripps Research Institute Molecular Screening Center)
This is a sample that favours compounds with a hit; in the whole collection about 3.4% have one here.
ADAM10 inh: human ADAM10 inhibitors, primary screen, biochemical, QFRET, HTS | recombinant ADAM10, EDANS/DABCYL FRET peptide cleavage, 3 h | inhibition, % at 7 µM | hit rate 0.62% among 370,000;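 active = inhibition above a per-campaign cutoff equal to the mean of compounds falling between control-based bounds plus 3 SD, cut at about 20% in these data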;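 also: 0% = DMSO wells while the 100% control is not disclosed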
HGIII-sPLA2 inh: human group III sPLA2 inhibitors, primary screen, biochemical, QFRET, BODIPY PC-A2 liposome substrate. Group 3 secretory phospholipase A2 (Homo sapiens), Q9NZ20. hit rate 0.56% among 370,000. inhibition, % at 12.2 µM. QFRET BODIPY PC-A2 liposome hydrolysis, fluorescence. AID 743126, 2013;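 active = inhibition above mean plus 3 SD of compounds lying within the high and low control bounds, cut at about 19% in these data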;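 also: 0% = median of test compound wells and 100% = no enzyme DMSO wells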
PLCb3 inh: human PLC-beta3 inhibitors, primary screen, biochemical, fluorescence; Purified PLC-beta3, fluorogenic substrate; 1-phosphatidylinositol 4,5-bisphosphate phosphodiesterase beta-3 (Homo sapiens), Q01970; inhibition, % at 12.2 µM; hit rate 0.18% among 370,000; in the data active = inhibition above about 11%;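 also: 0% = median of compound wells on plate and 100% = full blocker control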
ADAM17 inh: ADAM17 inhibitors, primary screen, biochemical, QFRET; hit rate 0.83% among 370,000; recombinant ADAM17, EDANS/DABCYL FRET peptide cleavage; inhibition, % at 6.95 µM;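 active = inhibition above the mean of compounds lying between control limits plus 3 SD, set per campaign, cut at about 8.5% in these data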;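 also: 0% = DMSO-only wells as the low control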
PLC-gamma1 inh: PLC-gamma1 enzyme inhibitors, primary screen, biochemical, fluorescence, purified enzyme; 1-phosphatidylinositol 4,5-bisphosphate phosphodiesterase gamma-1 (Homo sapiens), P19174; fluorogenic substrate; inhibition, % at 12.2 µM; hit rate 0.84% among 370,000; in the data active = inhibition above about 9.5%
KLK7 zymogen act: proKLK7 zymogen activators, primary screen, biochemical, fluorescence intensity; hit rate 0.9% among 370,000; AID 652039, 2013; activation, % at 7 µM; purified proKLK7, EDANS-DABCYL substrate fluorescence; 100% is mature enzyme control, 0% vehicle; Kallikrein-7 (Homo sapiens), P49862;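 active = activation above the mean of all tested compounds plus 3 SD, computed per campaign excluding outliers beyond control limits, cut at about 13% in these data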
Target sequence (P49862 whole entry, looked up): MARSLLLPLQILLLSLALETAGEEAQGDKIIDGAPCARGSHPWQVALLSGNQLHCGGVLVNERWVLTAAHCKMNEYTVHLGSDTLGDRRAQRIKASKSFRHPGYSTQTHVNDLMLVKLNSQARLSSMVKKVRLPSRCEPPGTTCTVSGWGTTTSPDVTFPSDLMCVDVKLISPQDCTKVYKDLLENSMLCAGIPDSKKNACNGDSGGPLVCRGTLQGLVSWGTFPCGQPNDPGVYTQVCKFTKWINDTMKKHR
ADAM10 ctr: ADAM10 inhibitors, counter-screen for ADAM17 exosite inhibitor project, biochemical, FRET, human ADAM10; hit rate 47% among 2,900; recombinant ADAM10, EDANS/DABCYL FRET peptide cleavage, 3 h; AID 743256, 2014; shares compounds with ADAM17 inh; inhibition, % at 6.95 µM;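 active = mean inhibition over the triplicate runs exceeds the activity threshold set in the earlier primary screen, cut at about 20% in these data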;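 also: 0% = DMSO wells and 100% = marimastat wells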
ADAM17 confirm: ADAM17 inhibitors, hit retest, confirmation, biochemical, QFRET peptide cleavage. shares compounds with ADAM17 inh. recombinant ADAM17, EDANS/DABCYL QFRET peptide cleavage. inhibition, % at 6.95 µM. hit rate 65% among 2,900. AID 743257, 2014;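 active = mean inhibition across replicates above the hit cutoff set in the primary screen, cut at about 8.5% in these data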;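 also: 0% = DMSO wells and 100% = marimastat wells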
Numbers without * were called inactive; . = no result shown.

SMILES	ADAM10 inh	HGIII-sPLA2 inh	PLCb3 inh	ADAM17 inh	PLC-gamma1 inh	KLK7 zymogen act	ADAM10 ctr	ADAM17 confirm
CCCn1c(O)c(N=NC(=O)CNC(=O)Cc2ccc(OC)cc2)c2ccccc21	1	0	-7	9.7*	8	0	5	6
COc1ccc(Nc2nc(-c3cccs3)cs2)cc1	-4	2	-18	0	-13	0	.	.
O=C(Nc1cccc(Oc2ccccc2)c1)C1Cc2c(-c3cccc(F)c3)ccnc2O1 (stereo unspecified)	15	-12	0	15*	1	0	15	11*
O=C1[C@@H]2Cc3c([nH]c4ccccc34)C(c3ccccc3)N2C(=O)CN1C1CCN(Cc2ccccc2)CC1 (stereo partly specified)	11	-27	2	3	1	6	.	.
COC(=O)[C@]12C[C@H](CC(=O)NCC3CCCCC3)C(=O)N(Cc3ccccc3)C1=C[C@H](C(C)(C)C)O[C@@H]2C	3	10	2	-2	-3	1	.	.
c1ccc(OCc2nnc(SCc3nc4ccccc4[nH]3)n2-c2ccccc2)cc1	-12	2	-4	-3	-4	1	.	.
COc1cccc(C(Nc2ccccn2)c2oc(CO)cc(=O)c2O)c1 (stereo unspecified)	1	-11	-9	13*	-3	0	27*	29*
COc1cc(NC(=O)C2CCCCC2)c(OC)cc1NC(=O)c1ccccc1	4	2	-7	3	0	1	.	.
c1csc(-c2nc3nc4ccccc4nc3n2Cc2ccc3c(c2)OCO3)c1	-21	0	-18	-8	-14	0	.	.
COc1ccc(C2/C=C\CN(C(=O)c3ccccc3)[C@H](Cc3ccccc3)C(=O)N2Cc2ccc(F)cc2)cc1 (stereo partly specified)	13	1	4	11*	5	0	21*	11*
COc1cccc2sc(N(CCCN(C)C)C(=O)c3ccc(S(=O)(=O)N4CCc5ccccc5C4)cc3)nc12	5	-20	-6	-2	3	-2	.	.
COc1ccc(N=C2SC(CC(=O)Nc3ccc(F)cc3)C(=O)N2Cc2ccco2)cc1 (stereo unspecified)	15	-41	3	12*	5	1	18	13*
CCC1S/C(=N/N=C/c2ccco2)N(c2ccc(F)cc2)C1=O (stereo unspecified)	8	0	3	-1	3	0	.	.
COc1ccc(-c2cc(-c3n[nH]c(=S)n3-c3cccc4ccccc34)[nH]n2)cc1	19	-25	3	8.7*	0	0	18	8
O=C(O)c1ccc2c(c1)N(Cc1cccc(F)c1)C(=O)CS2	15	-4	-4	8.9*	0	-1	4	3
Cc1cc(NC(=O)COC(=O)c2cc([N+](=O)[O-])ccc2N2CCOCC2)ccc1Br	16	-6	6	8.7*	9	-1	46*	19*
C[C@H]1CN([C@@H](C)CO)C(=O)c2cc(NC(=O)C3CCCCC3)ccc2O[C@H]1CN(C)Cc1ccc(-c2ccccc2)cc1	16	-12	5	11*	0	0	32*	18*
CC1=CC2=NC(=O)/C(=C\c3cccn3CCOc3cccc(C)c3)C(=N)N2O1	9	-15	0	8.7*	2	0	6	7
COc1ccc(C2C(C(=O)Nc3cccnc3)=C(C)Nc3nc(-c4cccs4)nn32)cc1 (stereo unspecified)	-8	-28	-18	-3	-12	0	.	.
COc1ccc(CN2CC(C(=O)NCCCN3CCCCC3)CC2=O)cc1 (stereo unspecified)	11	2	-9	1	4	0	.	.
CCn1c(SCC(N)=O)nnc1-c1ccc2c(c1)OCO2	-2	5	2	-3	2	1	.	.
CCN(CC)CCCNC(=O)CC1Oc2ccccc2NC1=O (stereo unspecified)	-6	0	1	-2	-3	0	.	.
COc1ccc(-n2c(SCC(=O)Nc3cc(C)on3)nc3c(c2=O)SCC3)cc1	1	-1	4	0	4	0	.	.
COC(=O)C1CN(Cc2cn(Cc3ccc(C)cc3)nn2)CCS(=O)(=O)N1Cc1ccc(F)cc1 (stereo unspecified)	7	-11	1	1	1	0	.	.
COc1ccc(C(O)c2nc(-c3cccc(C(F)(F)F)c3)cs2)cc1 (stereo unspecified)	9	-1	-4	13*	5	0	27*	13*
SMILES	ADAM10 inh	HGIII-sPLA2 inh	PLCb3 inh	ADAM17 inh	PLC-gamma1 inh	KLK7 zymogen act	ADAM10 ctr	ADAM17 confirm
O=C(N1CCCC1)n1ncc(-c2ccc(-c3ccccc3)cc2)n1	-12	-31	0	-6	-3	.	.	.
CN(c1ccc(OCc2ccc([N+](=O)[O-])cc2)cc1)S(=O)(=O)c1ccccc1	15	-9	-7	9.3*	-3	-1	17	13*
CN(Cc1ccccc1)C(=O)c1ccc(NC(=O)Cc2ccc(NC(=O)C3CCCN(C(=O)C4CCCCC4)C3)cc2)cc1 (stereo unspecified)	15	-37	3	10*	7	0	14	5
CCNC(=O)O/N=C(\C)c1sc(-c2ccc(Cl)cc2)nc1C	12	-23	7	9.8*	0	0	7	8
NC(Cc1ccc(O)cc1)C(=O)NN=Cc1ccccc1Cl (stereo unspecified)	1	3	3	-1	0	-1	.	.
Cc1ccc(NS(=O)(=O)c2ccc(C3CCCCC3)cc2)cc1	11	-25	-3	8.9*	0	0	38*	18*
CN(CC(=O)Nc1ccc(Cl)c(C(F)(F)F)c1)C(=O)c1cccnc1Sc1ccccc1	8	-8	-5	12*	3	0	27*	9.7*
CCn1c(=O)c2cc(C(=O)N(C)c3ccc(OC)cc3OC)sc2c2ccccc21	2	-10	-1	-1	3	1	.	.
CCCCNS(=O)(=O)c1ccc2nc(SCC(N)=O)[nH]c2c1	1	-1	-11	-7	-1	0	.	.
Cc1ccc(S(=O)(=O)N/N=C/c2cccc3nccnc23)cc1	6	16	-4	8.8*	7	0	18	8
O=C(NS(=O)(=O)c1ccccc1[N+](=O)[O-])[C@H]1O[C@@H](n2ccc(=O)[nH]c2=O)[C@H](O)[C@@H]1O	-10	7	7	-2	3	0	.	.
